# Bioassay records as filed in PubChem BioAssay.
# Rows were chosen to be rich in hits. Some 3.6% of all compounds tested hit in one or more screens of this group.
# AmpC no deterg = inhibitors of E. coli AmpC beta-lactamase without detergent | hit rate 0.52% among 330,000 | Potency, µM (titrated, usually from 57.1 µM), usual class: inhibitors | AmpC nitrocefin hydrolysis, absorbance 480 nm, 0.0001% Triton | AID 485341; further: nearly all actives have a fitted effect of over 20% in size
#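 AmpC (5.3 nM in the dispensed reagent) in 20 mM phosphate pH 7.0 with 0.01% (detergent screen) or 0.0001% Triton X-100 was preincubated with compounds for 15 min at room temperature. Nitrocefin was then added from an 800 uM solution, and hydrolysis was followed at 480 nm.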
# Giardia FBPA inh = inhibitors of Giardia lamblia fructose-1,6-bisphosphate aldolase; A8B2U2; purified Giardia FBPA; Potency, µM (highest dose often 59.6 µM), actives largely listed as inhibitors; hit rate 0.71% among 290,000; AID 2451; further: nearly all actives have a fitted effect of over 55% in size
# Target sequence (A8B2U2 whole entry, looked up): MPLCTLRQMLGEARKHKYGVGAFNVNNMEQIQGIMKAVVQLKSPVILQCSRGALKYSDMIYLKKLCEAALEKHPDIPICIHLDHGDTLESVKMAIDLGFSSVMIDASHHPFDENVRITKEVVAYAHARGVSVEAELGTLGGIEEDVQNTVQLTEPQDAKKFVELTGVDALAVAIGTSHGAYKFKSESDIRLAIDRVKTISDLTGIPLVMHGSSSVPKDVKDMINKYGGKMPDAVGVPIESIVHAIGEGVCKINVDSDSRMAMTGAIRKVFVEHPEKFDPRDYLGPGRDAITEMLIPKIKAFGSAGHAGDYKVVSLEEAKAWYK
#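 40 nM FBPA preincubated 10 min at RT with compound (up to 57.5 uM final), then substrate plus GAPDH/TPI/NAD/arsenate coupling and diaphorase/resazurin added. Fluorescence read after 20 min at RT, 525/598 nm.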
# AmpC inh detg = inhibitors of E. coli AmpC beta-lactamase with detergent | AID 485294 | P00811 | Potency, µM (doses to about 114 µM), actives largely listed as inhibitors | hit rate 0.041% among 370,000 | AmpC hydrolysis of nitrocefin, absorbance 480 nm, 0.01% Triton; further: nearly all actives have a fitted effect of over 25% in size
#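 AmpC (5.3 nM in the dispensed reagent) in 20 mM phosphate pH 7.0 with 0.01% (detergent screen) or 0.0001% Triton X-100 was preincubated with compounds for 15 min at room temperature. Nitrocefin was then added from an 800 uM solution, and hydrolysis was followed at 480 nm.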
# Sm TGR block = blocks Schistosoma mansoni thioredoxin glutathione reductase; hit rate 3% among 360,000; purified TGR, DTNB reduction, TNB absorbance 405 nm; AID 485364; Potency, µM (top dose mostly 114 µM), hits mostly inhibitors; Q962Y6; further: nearly all actives have a fitted effect of over 60% in size
#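 TGR 20 nM + NADPH 100 uM (dispensed conc.), cpd preinc 15 min RT; start with NADPH (500 uM addition) then DTNB (15 mM addition). Kinetic TNB absorbance, 405 nm filter. Four-parameter Hill fit across titration.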
# Numbers stand for hits; - = inactive; ? = inconclusive; . = no result given; [ ] = dose if it differs, or a comment. The call rests on the fitted dose curve; in most records, active means well fitted curve in the direction sought with a large enough effect; inconclusive means small, poorly fitted or top-dose-only effect, or another doubt; inactive means no such curve, though single readings can be large; an effect the other way counts as inactive or inconclusive.
SMILES,AmpC no deterg,Giardia FBPA inh,AmpC inh detg,Sm TGR block
CCCC(=O)NCC(c1cccs1)S(=O)(=O)c1ccc(C)cc1 (stereo not given),-,-,-,-
CCOC(=O)/C(=C\c1cccnc1)C(=O)c1cc(C(C)=O)c(Nc2ccccc2)s1,-,-,-,20µM
O=C(/C=C/c1ccc(Br)o1)Nc1nccs1,-[11.4 µM],-,-,3.16µM
O=C(NCCc1cccs1)c1ccc(Cn2c(SCc3ccc(F)cc3)nc3cccnc32)cc1,.,.,-,-
CCOC(=O)c1cnc(Nc2nc3ccccc3o2)nc1CN1CCN(C)CC1,-,-,-,50µM
Cc1ccc(OCCC(=O)OCC(=O)NC(=O)NC2CCCC2)cc1,35µM,.,-,-
O=C(NC1CCCCCC1)C1c2ccccc2C(=O)N1Cc1cccs1 (stereo not given),-,-,?,-
COc1ccc(-c2ccn(-c3cccc(F)n3)n2)cc1,-,-,-,28.2µM
COc1cc(OC)c(NC(=O)c2cc(CN3CCOCC3)on2)cc1Cl,.,.,-,-
CCN1CCN(C(c2ccccn2)c2c(NC(=O)c3ccccc3)sc(C)c2C)CC1 (stereo not given),-,-,-,-
CSc1ccc(-c2ccco2)nn1,-,?,-,10µM
COCc1cc(CN2CCN(CCc3ccccc3)C(CCO)C2)ccc1OC (stereo not given),-,-,-,-
Cn1cnc([N+](=O)[O-])c1S(=O)(=O)c1ccc(Cl)cc1,-,-,?,0.1µM
COc1ccc(CNC(=O)C(=O)NCC(c2ccco2)S(=O)(=O)c2cccs2)cc1 (stereo not given),.,.,-,17.8µM
Cc1ccc(N2C(=O)CS(=O)C(c3ccccc3)C2=O)cc1C (stereo not given),-,-,-,1.12µM
Cc1nc2ccc(S(=O)(=O)N(C)CC(=O)Nc3ccc(C(C)C)cc3)cc2s1,.,.,-,-
O=c1oc2ccccc2c(N2CCN(c3ccccc3F)CC2)c1CN1CCCC1,.,.,-,-
CNc1nc(N)c(C(=O)C23CC4CC(CC(C4)C2)C3)s1,-,-,-,.
O=C(COC(=O)/C=C/c1ccco1)NC1CCCCC1,-,.,-,13µM
CCc1nc(-c2cc(S(=O)(=O)N3CCN(c4ccc(F)cc4)CC3)ccc2OC)no1,.,.,-,-
COc1ccc(-c2nc(CN3CCN(C(=O)c4ccco4)CC3)c(C)o2)c(F)c1,-,-,-,50.1µM
S=C(NCCc1ccccc1)NCCc1ccccc1,-,-,-,-
O=C(/C=C/c1ccccc1)c1cc(Br)ccc(=O)c1O,-,-,?,3.2µM
COc1ccccc1/C=C1\C(=O)NC(=S)N(c2ccccc2)C1=O,-,-,-,8.9µM
CCOC(=O)/C(=C\c1ccccc1)C(=O)c1cc(C(C)=O)c(Nc2ccccc2)s1,-,-,-,-
SMILES,AmpC no deterg,Giardia FBPA inh,AmpC inh detg,Sm TGR block
COc1ccccc1NC(=O)c1c(NC(=O)Cc2ccccc2)sc2c1CCC(C(C)(C)C)C2 (stereo not given),.,.,-,-
CCOC(=O)c1c(-c2ccc(OC)cc2)csc1NC(=O)CNCc1ccco1,-,?,-,-
N#CC1=C(N)Oc2c(ccc3ccccc23)C1c1cccs1 (stereo not given),-,?,-,35.5µM
O=C(C1=C(O)C(=O)N(CCN2CCOCC2)C1c1ccco1)c1cc2ccccc2o1 (stereo not given),-,.,-,22µM
CCCCOc1cccc(C(=O)N(Cc2cccs2)c2ccc(OC)cc2)c1,.,.,-,-
CC(C)(C)C1=CC(=Nc2ccccc2N)C=C(C(C)(C)C)C1=O,-,-,?,-
C/C(=N\NC(=O)c1cc(C)nc2ccccc12)c1ccco1,-[2.29 µM],-,-,-
Oc1ccc2ccccc2c1CN1CCN(C/C=C/c2ccccc2)CC1,-,-,-,2.82µM
Cc1ccc(-c2c(C(=O)O)c3ccccc3[nH]c2=O)cc1,-,-,-,-
Cc1ccc(C2=NN(S(=O)(=O)c3ccccc3)C(c3ccccc3O)C2)cc1 (stereo not given),-,-,-,-
O=Cc1c(-c2ccccc2)nc2ccccn12,-,-,-,-
Cc1ccc(NC(=O)C2CCN(c3nc(-c4ccc(C(C)C)cc4)no3)CC2)c(Cl)c1,.,.,-,-
CCCn1nc([N+](=O)[O-])c(C(C#N)c2nc3ccccc3o2)c(Cl)c1=O (stereo not given),-,-,-,2.24µM
Cc1cc(Cl)ccc1OCC(=O)O,-,-,-,-
COc1ccc(-c2nc(CS(=O)CC(=O)N3CCOCC3)c(C)o2)cc1OC (stereo not given),-,.,-,40µM
CC1CCC(NC(=O)C(Cc2ccccc2)n2cccc2)CC1 (stereo not given),-,-,-,-
CCC(=O)Nc1nc(C)c(-c2csc(Nc3cccc(O)c3)n2)s1,16µM,-,?,-
CN1CCN(C=Nc2nc3ccccc3nc2N2CCCC2)CC1,-[2.29 µM],-,-,32µM
CC(=O)c1c(COC(=O)c2ccco2)nc2ccccc2[n+]1[O-],-,-,-,39.8µM
COc1cc(Cl)cc2c1Sc1ccccc1/C2=C/CCN(C)C,-,-,-,18µM
O=c1sc(/C=N/Nc2ccccc2)c(Cl)n1Cc1ccccc1,-,-,-,7.94µM
COc1ccccc1NC(=O)CCN1C(=O)c2ccccc2C1=O,-,-,-,-
CCc1nc(-c2ccccc2)c2ccccn12,-,4.46µM,-,?
O=C(CN1C(=O)COc2ccccc21)Nc1ccc(N2CCOCC2)cc1,-,-,-,?
CCOc1ccc(CNS(=O)(=O)c2cc3c(cc2C)NC(=O)CO3)cc1OC,.,.,-,-
O=C(Nc1ccc(Cl)cc1)[C@@H]1[C@@H]2C(=O)N(c3cccc(F)c3)C(=O)[C@@H]2[C@H]2C=CC=NN21,-,-,-,22µM
CN1CCN(c2ncc3ncc(=O)n(C[C@H]4CCCO4)c3n2)CC1,.,-,.,.
Oc1ccc(/C(Cc2ccc3ccccc3n2)=N\Nc2ccccc2)c(O)c1,-,?,-,25.1µM
COc1ccc(OC)c(NC(=O)CCc2nc(-c3ccc(C)cc3)no2)c1,.,.,-,-
